# Screening data: PubChem BioAssay, The Scripps Research Institute Molecular Screening Center
# LYPLA1 counter: LYPLA1 (human) inhibition in PME1 counter-screen. O75608. recombinant LYPLA1, FP-Rh probe fluorescence polarization. inhibition, % at 5.9 µM. 0.16% of 320,000 active;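 active = inhibition above the mean of all tested compounds plus 3 SD, set per campaign, cut at about 14% in these data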;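 also: inhibitors block serine hydrolase probe labeling of LYPLA1 so polarization falls; 0% = enzyme with DMSO and 100% = wells lacking LYPLA1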
# PAD4 inh: inhibitors of human PAD4; recombinant PAD4, RCA probe fluorescence polarization; inhibition, % at 6.36 µM; 0.41% of 330,000 active; AID 485272;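 active = percent inhibition above a cutoff equal to the mean of all tested compounds plus 3 SD, cut at about 15% in these data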;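 also: 0% = PAD4 with RCA probe and DMSO and 100% = probe without PAD4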
# Fam108B inh: Fam108B inhibition, counter-screen for RBBP9 inhibitors; recombinant Fam108B, FP-Rh probe fluorescence polarization; inhibition, % at 9.51 µM; 0.33% of 300,000 active;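 active = inhibition above the screen mean inhibition plus 3 SD, computed separately per campaign, cut at about 18% in these data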;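 also: inhibitors lower polarization as less probe binds the enzyme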
# PME-1 primary: blocks human protein phosphatase methylesterase 1 | Q9Y570 | recombinant PME-1, FP-Rh probe fluorescence polarization | inhibition, % at 5.9 µM | 0.53% of 320,000 active;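 active = inhibition above the campaign mean of all compounds plus 3 SD, cut at about 26% in these data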;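 also: competitive labeling of PME-1 active site by serine hydrolase directed probe; 0% = PME-1 with DMSO and 100% = wells lacking PME-1 enzyme; inhibitors block probe labeling so polarization falls and inhibition rises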
# LYPLA2 counter: counter-screen for PME1 inhibitors: inhibitors of human LYPLA2 | O95372 | recombinant LYPLA2, FP-Rh probe fluorescence polarization | inhibition, % at 5.9 µM | 0.38% of 320,000 active | AID 2177;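 active = inhibition above the screen-wide mean plus 3 SD, limit set per campaign, cut at about 26% in these data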;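 also: 0% = LYPLA2 with DMSO and 100% = wells lacking LYPLA2 enzyme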
# Target sequence (O95372 whole entry, looked up): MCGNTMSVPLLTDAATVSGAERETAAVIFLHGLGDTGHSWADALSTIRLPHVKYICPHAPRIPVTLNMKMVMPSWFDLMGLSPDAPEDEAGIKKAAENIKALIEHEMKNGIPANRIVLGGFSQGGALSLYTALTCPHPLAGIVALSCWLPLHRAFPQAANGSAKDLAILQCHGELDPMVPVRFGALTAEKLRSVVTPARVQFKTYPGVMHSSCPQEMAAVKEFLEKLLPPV
# GSTO1 inh: counter-screen for RBBP9 inhibitors: inhibitors of human GSTO1; recombinant GSTO1, activity-based probe fluorescence polarization; AID 1974; 1.1% of 300,000 active; P78417; inhibition, % at 5.96 µM;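 active = inhibition above the campaign mean inhibition plus 3 SD, cut at about 35% in these data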;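 also: 0% = GSTO1-1 with DMSO and 100% = wells lacking GSTO1-1 enzyme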
# Target sequence (P78417 whole entry, looked up): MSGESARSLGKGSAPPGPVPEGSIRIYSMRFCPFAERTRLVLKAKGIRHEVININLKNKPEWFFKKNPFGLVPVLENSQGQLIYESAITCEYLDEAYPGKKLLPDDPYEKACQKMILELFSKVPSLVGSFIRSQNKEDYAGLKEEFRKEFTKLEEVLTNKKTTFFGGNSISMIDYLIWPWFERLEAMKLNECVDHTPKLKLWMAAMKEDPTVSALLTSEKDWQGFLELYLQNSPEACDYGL
# PAD4 confirm: PAD4 (human) inhibition, confirmed | shares compounds with PAD4 inh | recombinant PAD4, RCA probe fluorescence polarization | inhibition, % at 6.36 µM | 28% of 1,200 active | AID 488796;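 active = mean inhibition across replicates above the hit cutoff set by the earlier primary screen, cut at about 15% in these data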;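 also: inhibitors block active-site labeling by the probe so polarization falls; 0% = PAD4 with probe and DMSO and 100% = probe without PAD4 enzyme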
# * marks the source's active call; other numbers are inactive results; · = no result shown; + = active, no number. In the library only some 1.8% were active in any assay of this set; here they are far more common.
SMILES,LYPLA1 counter,PAD4 inh,Fam108B inh,PME-1 primary,LYPLA2 counter,GSTO1 inh,PAD4 confirm
Cc1cc(C(=O)OCC(=O)Nc2ccccc2Br)c(C)o1,·,-2,·,·,·,·,·
Cn1nnnc1Sc1ncnc2scc(-c3ccc([N+](=O)[O-])cc3)c12,4,17*,·,3,15,·,10
Cc1cc(N(C)NC(=S)Nc2ccccc2)nc(C)n1,-3,52*,1,6,3,0,11
CCOc1nc(Nc2ccc(OC)cc2OC)nc(OCC)n1,3,190*,-2,4,-1,-4,10
CC(=O)OCCNc1cc(SCc2ccco2)c2nonc2c1[N+](=O)[O-],-7,16*,10,1,-2,24,-4
O=C1N[C@H](Cc2ccccc2)COC(=O)[C@@H](Cc2ccc(F)cc2)C/C=C\C[C@H]1CC(=O)N(CCO)Cc1ccccc1,·,4,·,·,·,·,·
Cc1nnc(N/N=C/c2ccc(Br)cc2)n1N,-1,36*,-1,-2,-4,8,10
CC(C)c1ccc(N=c2c([N+](=O)[O-])nn(-c3ccc4c(c3)OCCO4)n2O)cc1,-4,18*,-2,6,8,-3,2
CCOC(=O)c1c(C)n(C)c2ccc(OC(=O)c3ccc(N4C(=O)CCC4=O)cc3)cc12,-5,1,-2,-4,6,-2,·
CC(=O)Nc1ccc(N/C(C)=C/C(=O)c2cccnc2)cc1,6,22*,-7,1,1,0,3
COc1cccc(C(=O)/C=C/Nc2ccc(S(=O)(=O)Nc3ccc(C(C)=O)cc3)cc2)c1,-17,8,0,-2,-15,-9,·
CCCN(CC(=O)Nc1cc(Cl)ccc1Cl)C(=O)c1ccc2n[nH]nc2c1,0,-10,·,1,3,·,·
COc1ccc(-c2noc(CCC(=O)N3CCN(c4cccc(OC)c4)CC3)n2)cc1,·,-2,·,·,·,·,·
Cc1ccc(S(=O)(=O)/N=C(/Sc2ccccc2C(=O)O)c2ccccc2)cc1,3,18*,3,8,3,5,25*
O=S1OC(c2ccccc2)c2cc(Cl)ccc21 (configuration not stated),2,40*,-1,-8,-2,7,35*
Cc1ccc(-n2sc3ccccc3c2=O)cc1,0,53*,4,-6,4,-6,30*
CSc1ccc(CCNC(=O)CN2C(=O)CCSc3ccccc32)cc1,-2,0,0,6,1,8,·
CCOC(=O)C1=C(C)N=c2s/c(=C/c3ccc(OCC(=O)O)cc3)c(=O)n2C1c1cc(OC)c(OC)c(OC)c1 (configuration not stated),-1,25*,-2,-10,-3,-4,4
CCOC(=O)C1=C(C)N=c2s/c(=C\c3ccc(OCC(=O)O)cc3)c(=O)n2C1c1ccc(OC(C)C)cc1 (configuration not stated),-7,18*,-7,-12,-6,-13,3
O=C(COC(=O)c1cc([N+](=O)[O-])ccc1NCCO)c1ccc(Cl)cc1,-1,-4,-7,3,8,9,·
O=C1c2ccc(-c3ccc(F)cc3OCc3ccccc3)cc2S(=O)(=O)c2cccc(C(=O)N3CCCC3)c21,3,17*,·,3,18,·,15*
Cc1cccc([C@H]2[C@@H]3C=CCC[C@@H]3C(=O)N2Cc2ccccc2)c1,·,3,·,·,·,·,·
COc1ccc(C=Nc2cccnc2N)cc1,0,34*,-4,-3,1,9,4
Cc1ncc(N=Nc2ccc(F)cc2)c(-c2ccc(Cl)cc2)n1,0,18*,-4,1,-5,5,1
Cc1ccc(C2=NN=C(NC(=O)CSc3nncn3C)SC2)cc1,-2,67*,3,0,2,7,62*
SMILES,LYPLA1 counter,PAD4 inh,Fam108B inh,PME-1 primary,LYPLA2 counter,GSTO1 inh,PAD4 confirm
CS(=O)(=O)c1ccccc1-c1nnc(NC(=O)c2ccc3ncsc3c2)o1,-3,22*,2,-1,-1,4,9
Cc1ccc(NC(=O)C(=O)NN=C2CCCC2)cc1C,-5,-2,-1,1,-4,4,·
COc1ccc(OC)c2[nH]c(=O)c(CCNC(=O)CC(C)C)cc12,1,50*,0,4,-2,2,7
COc1ccc(C(=O)CSc2cc(C)nc3nc(C)nn23)cc1OC,2,28*,6,7,0,-2,26*
COc1ccc2cc(C3(C)NC(=O)N(CC(=O)NCCC4=CCCCC4)C3=O)ccc2c1 (configuration not stated),-2,-1,-1,5,11,2,·
Cc1ccc(C(=O)Nc2nc3ccccc3c(=O)s2)cc1,-1,15*,6,-1,-5,7,-4
COCCn1c(SCCCC(=O)c2ccc(Br)cc2)nnc1-c1ccncc1,1,-4,-1,-4,-5,7,·
Cc1nn(C(C)C(=O)NCCN2CCCCCC2)c(=O)c2nn(-c3ccccc3)c(C)c12 (configuration not stated),2,-5,-2,0,-4,-2,·
O=C(Nc1ccccc1N1CCCCC1)c1ccc(-c2cc(Cl)ccc2Cl)o1,1,-2,-3,-4,1,-3,·
O=c1onc(-c2cccnc2)n1-c1ccccc1F,-4,3,1,1,-6,-2,·
CCOCCCNC(=S)N(CCO)Cc1cc2cc3c(cc2[nH]c1=O)OCCO3,-2,23*,0,-4,2,9,3
Cc1c(NC(=O)CSc2nccn2C)c(=O)n(-c2ccccc2)n1C,-1,+,-1,-2,-4,9,-6
COc1cccc(OC)c1C(=O)OCC(=O)Nc1cccnc1Cl,-4,-3,1,4,-3,-7,·
O=C(c1c(F)c(F)c(F)c(F)c1F)N1CCN(Cc2ccc3c(c2)OCO3)CC1,-1,2,1,-4,-1,8,·
CCOC(=O)CNC(=O)Cn1c(C)cc2ccccc2c1=O,0,-3,-4,2,1,0,·
C/C(=C\C(=O)c1ccc(Cl)cc1)Nc1ccc(N2CCOCC2)cc1,1,-9,-1,1,-1,4,·
CCOc1ccc2nc(NC(=O)c3ccco3)sc2c1,-3,17*,0,-12,-4,2,13
Cc1ccnc(NC(=O)c2ccc(S(=O)(=O)N3CCC(C)CC3)cc2)c1,0,0,2,2,9,0,·
COc1ncnc2c1NC1=C(S2)C(=NCCC(=O)O)CC(C)(C)C1,10,20*,0,4,7,3,24*
